The target in one assay is GPR137. Description: pooled miR-30 sensor sort-seq; sequence = guide strand. The following applies: shRNA.
Turning to TCACTATGACAGGAGCAGCAAG, the sensor-assay potency score (higher = more potent) was -1.58.
Still for that read-out and setting: in the case of TTGGCCTCCAGGTAGATGCTAG it was -0.691; in that of TCAGACACATTGTACCAGCCGT, -0.426; in that of TGGTCAGACACATTGTACCAGC, -1.27.
With TCCAGGTAGATGCTAGTGGAGG, the sensor-assay potency score (higher = more potent) is -2.54.
Still for that read-out and setting: in the case of AAGAACTGCAGGCAGACGGGGC it was -0.842; in that of TAGAGCAGGACCATGGCGCCAC, -0.353; in that of TAATCGAAGGTGTCCAGCCGGC, -0.771.
In turn, TAGCTGAGACGCTTGTGCCCAT came in with a sensor-assay potency score (higher = more potent) of -0.72.

Another assay deals with GPR172A. The assay is described as above. The following applies: shRNA.
Turning to TGATAGAAGCTGATAGGCCTTA, the sensor-assay potency score (higher = more potent) is -0.123.
The same measure, in the same setting: in the case of TTCACGTAGGAGAACACGCCAA it was -0.595; in that of TGGAACACGTGATAGATGCTGG, -0.57.
The same measure, in the same setting: in the case of TTAGGGTCTGGACCAGGGGTGG it was -1.64; in that of AAGAATGACCGTAAGAAGCGAG, -0.349; in that of TCACGTAGGAGAACACGCCAAG, -1.31.
Same read-out and setting: in the case of TTCTGCTGTGGAACACGTGATA it was -0.914; in that of TGACATTCGAGGCACAGCATGC, -1.17; in that of AAAACGCTCAAGGAAGTCGAGC, -1.04.
TTGGTGGCTCTTGCAGTGGTGA came in with a sensor-assay potency score (higher = more potent) of -1.5.
The same measure, in the same setting: in the case of TTGGTCAGCGCGTTGGTGGCGG it was -0.894.
Same read-out and setting: in the case of TGACCCAGGAAGAATGACCGTA it was -0.348.

The target in a further assay is GPR173. The description is as above. The following applies: shRNA.
Sequence TGAAGGTCCATGAAGAGCCGTG displayed a sensor-assay potency score (higher = more potent) of -0.497.
Still for that read-out and setting: in the case of AATCAGTCCTAGCAGTACCAGC it was -1.44; in that of TACTCGAAGAGGAGCAGCTTGC, -1.59; in that of TTTCACAAACACTCGCCAGTAG, -0.0654.
On the same count and under the same terms, in the case of ATAAAGGCCACAATCTTGCAGC it was -0.595.
Still for that read-out and setting: in the case of TTGCCGTAGACAGCATGGGTAG it was -1.57.
Sequence TGCACTGGCTTCATCTTGCGGT gave a sensor-assay potency score (higher = more potent) of -0.396.
In turn, AAGGCCACAATCTTGCAGCTGA showed a sensor-assay potency score (higher = more potent) of 0.463.
Same read-out and setting: in the case of TTCACCCTTGACCTCGTCCATG it was -1.32; in that of TAAACTTGTAGGTGCCCACGTC, 0.745; in that of TAGCGGGTGACGCTGATGCAGA, -1.36.
In the case of TCACGCACATAATCAGTCCTAG, the sensor-assay potency score (higher = more potent) was -0.629.

In a further assay the target is GPR176. The description is as above. The following applies: shRNA.
ATAGATGTCAGCCACATTGGTT registered a sensor-assay potency score (higher = more potent) of -1.26.
The same measure, in the same setting: in the case of TTGTCTGGATCAGCTCTTCTGG it was -0.703; in that of TAACACCATGAAGTTTCCGAGC, -1.48; in that of TTGAACACGGTTGTGCGGCAAG, -0.817.
Same read-out and setting: in the case of TTTATTGTTTCTGCTCATCTTC it was -0.299; in that of TTGCTCCAGACTTCCGTGCAGG, -0.956.
Still for that read-out and setting: in the case of TAGAGGACTGAGTAGTACCTGT it was -0.351.

Values taken from the OligoGym collection.
Also: reference of the scale not given here.
